# CHRM1 antagonist: human CHRM1 antagonism | 360,000 compounds, 1.3% hits | inhibition, % at 3 µM | P11229 | CHO-K1 hM1, Fluo-8 calcium fluorescence, ACh EC80 antagonist;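 active = percent inhibition above its own plate's cutoff, namely the mean of that plate's compound wells plus 3 SD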;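 also: peak over basal fluorescence ratio during 140 s after agonist addition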
# Target sequence (P11229 whole entry, looked up): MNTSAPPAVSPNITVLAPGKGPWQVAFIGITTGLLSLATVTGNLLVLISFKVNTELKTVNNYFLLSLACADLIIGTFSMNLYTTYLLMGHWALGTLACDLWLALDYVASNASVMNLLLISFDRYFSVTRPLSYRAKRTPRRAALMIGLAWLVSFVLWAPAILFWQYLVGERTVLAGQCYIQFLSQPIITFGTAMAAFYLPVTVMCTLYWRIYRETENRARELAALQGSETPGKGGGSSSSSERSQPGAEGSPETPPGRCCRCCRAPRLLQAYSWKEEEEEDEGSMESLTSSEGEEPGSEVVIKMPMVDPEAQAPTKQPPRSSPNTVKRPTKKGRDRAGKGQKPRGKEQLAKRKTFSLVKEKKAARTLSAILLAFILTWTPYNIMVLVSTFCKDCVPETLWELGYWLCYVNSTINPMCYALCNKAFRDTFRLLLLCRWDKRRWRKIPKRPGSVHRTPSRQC
# M1 ag: human M1 muscarinic receptor agonism; P11229; CHO-K1 hM1, Fluo-8 calcium fluorescence, agonist mode; 0% DMSO, 100% acetylcholine EC100; activation, % at 3 µM; 360,000 compounds, 0.33% hits; AID 588814;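 active = activation above the run's mean compound activation plus 3 SD, cut at about 16% in these data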;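 also: peak over basal fluorescence ratio within a 140 s kinetic read after compound addition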
# CHRM1 PAM: positive allosteric modulators of human M1 muscarinic receptor | 360,000 compounds, 0.088% hits | CHO-K1 hM1, Fluo-8 calcium fluorescence, ACh EC20; 0% = ACh EC20, 100% = maximal ACh | activation, % at 3 µM | AID 588819; in the data active = activation above about 19%, passing the limit was not always enough
# M1 ag parental: counter-screen for M1 agonists: effect in parental CHO-K1 cells | Fluo-8 calcium fluorescence; scaled to maximal ATP response, vehicle zero | activation, % at 3 µM | 360,000 compounds, 0.48% hits | AID 602248; in the data active = activation above about 15%;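 also: untransfected CHO-K1 host cells lacking M1 receptor as counterscreen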
# CHO-K1 Ca PAM: nonselective activator or artifact in parental CHO-K1 calcium assay. ATP EC20, Fluo-8 calcium fluorescence; 0% at ATP EC20, 100% at ATP max. activation, % at 3 µM. 360,000 compounds, 0.02% hits;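 active = activation above the run cutoff, the mean activation of all test compounds plus 3 SD, cut at about 40% in these data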;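 also: peak over basal fluorescence ratio in a 140 s read after ATP addition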
# CHO-K1 Ca antag: counter-screen for M1 antagonists: effect in parental CHO-K1 cells; ATP-induced calcium, Fluo-8 fluorescence; inhibition, % at 3 µM; 360,000 compounds, 0.6% hits; AID 602250;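 active = inhibition above a per-plate cutoff, the plate's mean sample inhibition plus 3 SD, cut at about 24% in these data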
# Hits are given with their value; – = inactive. In the library only some 2.4% were active in any assay of this set; here they are far more common.
SMILES,CHRM1 antagonist,M1 ag,CHRM1 PAM,M1 ag parental,CHO-K1 Ca PAM,CHO-K1 Ca antag
COc1ccc(C(=O)Nc2ccc(CN3CCCCC3)cc2)cc1,–,–,–,–,–,–
O=[N+]([O-])c1ccc(C[n+]2ccc(Cc3ccccc3)cc2)cc1,28.3,–,–,–,–,–
N#Cc1c(-c2cccs2)cc(-c2cccs2)[nH]c1=O,–,–,–,–,39.9,–
CN(C)c1cc[n+](Cc2c(Cl)cccc2Cl)cc1,80,–,–,–,–,–
COC(=O)c1ccc(CN2CCC(n3nccc3NC(=O)C3CC3)CC2)cc1,–,19,–,–,–,–
CN(C(=O)c1ccccc1[N+](=O)[O-])c1ccccc1C(=O)NCc1ccccc1,–,–,–,–,–,–
COc1cccc(N2CCN(c3ncnc4c3cnn4-c3ccc(C)cc3C)CC2)c1,64,–,–,–,–,–
CCOc1ccc(NS(=O)(=O)c2ccc(C(=O)N(C)CC(=O)Nc3ccc(OC)cc3)cc2)cc1,–,–,–,–,–,–
CC(=O)N1CCN(C(=O)c2ccc(Cl)c(S(=O)(=O)N3CCc4ccccc43)c2)CC1,–,–,–,–,–,–
C[C@@H](CN1CCC[C@H]1CN1C(N)=NC[C@@H]1Cc1ccccc1)N1C[C@@H](Cc2ccccc2)N(CCc2ccc(Cl)c(Cl)c2)C1=N,68.0,–,–,–,–,–
COc1cc(/C=C/C(=O)OCC(=O)N2CCCC2)ccc1OCC#N,–,–,–,–,–,–
Cc1nc(S/C(=C/c2ccc(-c3cc(Cl)ccc3C)o2)C(=O)O)n[nH]1,–,–,–,–,–,–
C=CCn1cccc(C(=O)Nc2ccc(OC)c(OC)c2)c1=O,–,–,–,15.5,–,–
Cc1cc(C)c(CNC(=O)c2cc(C3CC3)nc3c2cnn3C(C)C)c(=O)[nH]1,–,–,–,–,–,–
O=C1CCCc2[nH]nc(-c3cccnc3)c21,–,–,–,–,–,26
CN(C)CCCN=C(NO)c1ccc(Cl)cc1Cl,–,49.9,–,–,–,–
c1ccc2c(Nc3ccc4c(c3)OCCO4)c3c(nc2c1)CCCC3,28,–,–,–,–,–
CCC(=O)N(C)C[C@@H]1Oc2ncc(Br)cc2C(=O)N([C@H](C)CO)C[C@H]1C,–,–,–,–,–,–
COc1ccc(CCNC(=O)c2cc(-c3ccncc3)nc3c(Cl)cccc23)cc1OC,38,–,–,–,–,–
CCOC1=C2CN(S(=O)(=O)c3ccc(C)cc3)[C@@H](c3cccs3)C[C@H]2[C@H]2C(=O)N(c3ccccc3)C(=O)[C@H]2C1,–,–,–,–,–,26.8
O=C(NC(N1CCOCC1)C(Cl)(Cl)Cl)c1ccc(F)cc1 (stereo not drawn),–,–,–,18,–,–
Cc1c(Cl)cccc1NC(=O)CSc1ncnc2c1cnn2CCO,–,–,–,–,–,–
COc1cc(OC)cc(C(=O)NCC(=O)OCc2cc(=O)oc3cc(OC)ccc23)c1,–,–,–,18,–,–
COc1ccccc1N1CCN(C(=O)c2cccc(S(=O)(=O)Nc3ccccc3F)c2)CC1,–,–,–,–,–,–
CCC(C)c1ccccc1NC(=O)Cc1coc2cc3c(cc12)CCC3 (stereo not drawn),–,–,–,–,–,–
SMILES,CHRM1 antagonist,M1 ag,CHRM1 PAM,M1 ag parental,CHO-K1 Ca PAM,CHO-K1 Ca antag
Cc1occc1C(=O)N1CCCC(Nc2ccc(F)c(F)c2)C1 (stereo not drawn),–,–,–,16,–,–
CCOC(=O)N1CCC(NC(=O)C2CCN(C(=O)c3cc4oc(C)cc4n3Cc3c(F)cccc3Cl)CC2)CC1,–,31.8,–,–,–,–
CCOc1cccc(-c2c(C(=O)N/N=C/c3ccc(Br)cc3)nnn2-c2nonc2N)c1,–,19,–,–,–,–
CCN=C1SC(CC(=O)Nc2ccc(N3CCOCC3)cc2)C(=O)N1CC (stereo not drawn),–,–,–,–,–,–
O=C(CN1CCCC1)NCc1ccccc1,–,–,–,–,–,–
O=C(Nc1cccc(N2C(=O)C3CCCCC3C2=O)c1)c1ccccc1 (stereo not drawn),–,–,–,–,–,–
CCN(CC)c1ccc2c(-c3ccc(S(=O)(=O)O)cc3S(=O)(=O)[O-])c3ccc(=[N+](CC)CC)cc-3oc2c1,–,86,–,41,–,–
CNC(=O)C(=O)NCCc1ccc(Cl)cc1,–,–,21.2,–,–,–
Cc1ccc2nc(NC(=O)COC(=O)CSc3nc(C)cc(C)n3)sc2c1,–,–,–,–,–,–
CCNC(=O)C1(C)CCCN(C(=O)c2ccc(C(F)(F)F)nc2C)C1 (stereo not drawn),–,–,–,–,–,–
CC(=O)C1=C(c2ccccc2)NC(=S)NC1c1cc(Cl)c(OC(C)C)c(Cl)c1 (stereo not drawn),–,–,–,24.1,–,–
NS(=O)(=O)c1ccc(NC(=O)Nc2ccc(Cl)cc2)cc1,–,–,–,–,–,28
OCCCCCNc1ncnc2ccccc12,–,–,–,15.4,–,–
COc1ccc(C(=O)C(CN2CCCC2)c2ccccc2)cc1 (stereo not drawn),–,–,–,–,–,–
CN1CCN(CC(O)(c2ccc(Cl)cc2)c2ccc(Cl)cc2)CC1,72.1,–,–,–,–,–
COc1cccc(-c2nnn(CC(=O)N3CCC(C)CC3)n2)c1,–,–,–,–,–,–
COc1ccccc1C(CNC(=O)c1cccc(NS(=O)(=O)c2ccc(C)c(F)c2)c1)N1CCCC1 (stereo not drawn),84.0,–,–,–,–,–
COCCN(C(=O)COC(=O)CSc1ccc2ccccc2c1)c1c(N)n(Cc2ccccc2)c(=O)[nH]c1=O,–,–,–,–,–,–
COc1cccc(CNCCc2c[nH]c3ccccc23)c1OCc1ccccc1,–,–,–,21,–,–
Cc1ccc(CNC(=O)CCS(=O)(=O)Cc2ccc(C)cc2)cc1,–,–,–,–,–,–
COc1cc(C)ccc1OCc1cc(C(=O)N2C[C@H]3CC[C@H]2C3)no1,–,–,–,–,–,–
Cc1ccc(C(C(=O)NC2CCCCC2)N2CCCC2)cc1 (stereo not drawn),–,–,–,–,–,–
NC(=O)c1ccc[n+](CCC[n+]2cccc(C(N)=O)c2)c1,–,–,–,–,–,–
O=C(CC[C@H]1O[C@@H](n2ccc(=O)[nH]c2=O)[C@H](O)[C@@H]1O)NCC(c1ccccc1)c1ccccc1,–,–,–,–,–,–
COc1ccc(-c2cc3c(c4c2ccn4C)C2CCC3C2)cc1F (stereo not drawn),–,–,–,–,–,24

# Source: PubChem
